Autofluor counter: flagged as autofluorescent in microsphere protease counterscreen; compound autofluorescence counterscreen, microsphere flow cytometry; hits give high values; fluorescence intensity (test concentration not listed); AID 624483; 360,000 tested, 3.1% active; in the data active = fluorescence intensity above about 16000; inconclusive = no clear call, values can overlap the other calls
BoNT A protease: inhibitors of Botulinum neurotoxin A light chain protease | multiplex microsphere protease substrate cleavage, flow cytometry | inhibition, % at 10 µM | 360,000 tested, 0.17% active | AID 588499
BoNT-F LC inh: BoNT F light chain protease inhibition | AID 588497 | 360,000 tested, 0.22% active | Multiplex microsphere protease cleavage assay, flow cytometry | inhibition, % at 10 µM; in the data active = inhibition above about 35%, passing the limit was not always enough; inconclusive = no clear call, values can overlap the other calls
Anthrax LF prot: inhibitors of Bacillus anthracis lethal factor protease. P15917. inhibition, % at 10 µM. 360,000 tested, 0.12% active. multiplex microsphere protease cleavage assay, LF
SARS 3CLpro inh: SARS-CoV 3CLpro protease inhibition | AID 1706 | P0C6X7 | recombinant SARS-CoV 3CLpro, quenched FRET peptide cleavage | inhibition, % at 6 µM | 290,000 tested, 0.14% active; in the data active = inhibition above about 12%
DUSP3 inh: inhibitors of human VHR1 phosphatase (DUSP3). P51452. recombinant VHR phosphatase, pNPP absorbance. inhibition, % at 13.3 µM. 290,000 tested, 0.52% active; in the data active = inhibition above about 50%
Numbers stand for hits; - = inactive; ? = inconclusive; . = not tested or not shown. Only some compounds are listed: those with a hit (about 3.9% of all), similar ones and a draw of the others. Rule as the data show it, unless noted: active = inhibition above about 30%; inconclusive = no clear call, values can overlap the other calls; inactive = below that.

SMILES | Autofluor counter | BoNT A protease | BoNT-F LC inh | Anthrax LF prot | SARS 3CLpro inh | DUSP3 inh
Cc1nc(N2CCN(c3ccccc3)CC2)nc2c1C(=O)CC(c1ccccc1)C2 (stereo not given) | 17903 | - | - | - | - | -
CCC(Sc1nc2cc3c(cc2c(=O)n1Cc1ccco1)OCO3)C(=O)NCCOC (stereo not given) | - | - | - | - | - | -
C=CCNC(=S)NNC(=O)c1cccn(Cc2ccc(Cl)c(Cl)c2)c1=O | - | - | - | - | - | -
CCC(C)(C)n1nnnc1C(c1cc2cc(C)ccc2[nH]c1=O)N1CCCc2ccccc21 (stereo not given) | - | - | - | - | - | -
COc1cc(C)c(CN2CCSCC2)cc1C | - | - | - | - | - | -
CCC(C)NC(=O)c1c(C)cc(=O)oc1C (stereo not given) | 20515 | - | - | - | - | -
Cc1cc(NC(=O)CSc2nnc(COc3cccc(C)c3C)n2Cc2ccco2)no1 | - | ? | - | - | - | -
CCN1C(=O)[C@@H]2[C@@H](c3ccc(SC4CCCCC4)cc3)N3CCCC[C@@]3(C(=O)OC)[C@@H]2C1=O | 16473 | - | - | - | . | .
Cc1ccc2nc(NC(=O)c3ccccn3)sc2c1 | - | - | - | - | - | 52
Cc1oc2c(cc(NS(=O)(=O)c3ccc4c5c(cccc35)C(=O)N4)c3ccccc32)c1C(=O)OC(C)C | 19667 | - | - | - | - | -
Cc1ccc(-c2noc(CNC(=O)COc3ccccc3C)n2)cc1 | - | - | - | - | - | -
CCCN1C2CCCC1CC(NC(=O)c1ccccc1Br)C2 (stereo not given) | - | - | - | - | - | -
O=C(Cc1csc(N2CCOCC2)n1)N/N=C/c1ccc(O)c(O)c1O | - | - | - | - | - | -
CCCCNC(=O)CCCn1c(=S)[nH]c2cc3c(cc2c1=O)OCO3 | 20235 | ? | - | - | - | -
C=CCn1c(CNC(=O)c2ccco2)nnc1SCC(=O)N1c2ccccc2Sc2ccccc21 | 18468 | - | - | - | - | -
Cc1occc1-c1nnc(SCC(=O)Nc2nc3ccccc3s2)o1 | 19093 | - | - | - | - | -
Cc1cccnc1NC(=O)C12CCC(C)(C(=O)O1)C2(C)C (stereo not given) | 22033 | - | - | - | - | -
CC1CCN(S(=O)(=O)c2ccc3c(c2)c(=O)c(C(=O)NCc2ccco2)cn3C)CC1 | - | - | 37.7 | - | - | -
CCCN1CCc2c(sc3nc(SCC)n(-c4ccccc4)c(=O)c23)C1 | - | 33.9 | - | - | - | -
COC(=O)c1ccc(Sc2ccc(C)cc2)c(N)c1 | 24100 | - | - | - | - | -
CC(C)(C)NC(=O)c1ccc2c(c1)C(=O)N(C1CCCCC1)C2=O | 16466 | - | - | - | - | -
COc1cc(NC(=O)N[C@@H](CCSC)C(=O)O)cc(OC)c1 | - | - | - | - | - | -
CC1CCCN(c2nc3nonc3nc2N2CCCC(C)C2)C1 (stereo not given) | - | - | - | - | - | -
Cc1cc2cc(C=O)c(Cl)nc2cc1C | 17857 | - | - | - | - | -
N#CCCN(Cc1cccnc1)C(=S)NC1CC2C=CC1C2 (stereo not given) | - | - | - | - | - | -
SMILES | Autofluor counter | BoNT A protease | BoNT-F LC inh | Anthrax LF prot | SARS 3CLpro inh | DUSP3 inh
Cc1cc(OCC(=O)C(C)(C)C)c2c(-c3ccccc3)cc(=O)oc2c1 | - | - | - | - | - | .
Nc1ccc(NC(=O)NC2CCCCC2)cc1[N+](=O)[O-] | - | - | - | - | - | -
O=C(O)CCC(=O)OCC1CCCCC1 | 19321 | ? | - | - | - | -
CCC1CCCCN1CCCNC(=O)c1cn(CC)c2ccc(S(=O)(=O)N(C)C3CCCCC3)cc2c1=O (stereo not given) | - | - | - | - | - | 51.2
Cc1nc(Oc2ccc(Cl)cc2)c2oc3ccccc3c2n1 | 20568 | ? | - | - | - | -
Fc1cccc(F)c1/C=C/c1ccc2ccccc2n1 | - | - | - | - | - | -
CCn1ncc(Br)c1C(=O)Nc1ccc(C(C)C)cc1 | - | - | - | - | - | -
CCNc1nc(-c2sc(NC(=O)C(C)(C)C)nc2C)c(-n2cc(-c3ccccc3)nn2)s1 | - | - | - | - | . | .
O=C(NCc1cccc(Cl)c1)C1CCC(=O)N(CCN2CCOCC2)C1 (stereo not given) | - | - | - | - | - | -
CCN(CC)c1ccc(/C=C2\C(=O)c3ccc(C(=O)O)cc3C2=O)cc1 | - | - | 64 | 37 | - | -
O=C(O)c1ccccc1C(=O)Nc1ccc(Oc2ccccc2)cc1 | - | - | - | - | - | -
CCOC(=O)c1cccnc1SCc1cc(=O)n2ccccc2n1 | - | - | - | - | - | -
CCCn1c(SCC(=O)c2cc(C)n(-c3cc(C)on3)c2C)n[nH]c1=O | - | - | - | - | . | .
COc1ccc(C2CC(=O)C3=C(C2)NC(C)=C(C(=O)Nc2ccccc2C)C3c2coc3ccc(C)cc3c2=O)cc1OC (stereo not given) | 23361 | ? | - | - | - | -
COc1cc(NC(=O)N[C@H](C(=O)O)C(C)C)cc(OC)c1 | 21545 | - | - | - | - | -
c1ccc(-c2nc(NCc3cccnc3)c3ccccc3n2)cc1 | - | - | - | - | - | -
CCOc1ccc(NC(=O)CCCNC(=O)Cn2cnc3sc(C)c(C)c3c2=O)cc1 | - | - | - | - | - | -
COc1ccc(S(=O)(=O)N2CCOCC2)cc1NC(=O)c1cc2ccccc2o1 | - | - | - | - | . | .
O=C(Nc1cnccn1)C1c2ccccc2Oc2ccccc21 | 19665 | - | - | - | - | -
O=S(=O)(c1ccccc1)N1N=C(c2ccccc2)CC1c1ccccc1F (stereo not given) | - | - | - | - | - | 53
CCC(=O)N1N=C2CC(C)(C)OCC2C1c1ccccc1 (stereo not given) | - | - | - | - | - | 51.3
Cc1ccc(/C=C(\C#N)C(=O)N2CCCC2)c(C)c1 | - | - | - | - | - | -
CCOC(=O)CSc1nnc(-c2nnc(SCC(=O)OCC)n2CC)n1CC | 16806 | - | - | - | - | -
Cc1cc(NS(=O)(=O)c2ccc(CC(C)C)cc2)no1 | 18585 | - | - | - | - | -
COc1ccc(NC(=O)Cn2nnc(C(=O)NCc3ccc4c(c3)OCO4)c2N)c(OC)c1 | - | - | - | - | - | -
O=C(CC1S/C(=N/N=C/c2ccco2)NC1=O)Nc1cccc(Cl)c1Cl (stereo not given) | - | - | - | - | - | -
CS(=O)(=O)N1CCN(c2ccc([N+](=O)[O-])c(NCc3ccc(Cl)cc3)c2)CC1 | - | - | - | - | - | 90
C[C@H](CO)N1C[C@H](C)[C@@H](CN(C)Cc2ccc(C(=O)O)cc2)Oc2c(NS(=O)(=O)c3cn(C)cn3)cccc2C1=O | - | - | - | - | . | .
Cn1c(=O)n(-c2cccc(Cl)c2)c(=O)c2c3c(sc21)COC(C)(C)C3 | 17764 | - | - | - | - | -
COc1cccc(C(C)NC(=O)c2ccncc2)c1 (stereo not given) | - | - | - | - | - | -

Assay outcomes deposited in PubChem by several laboratories.
